3CLpro inhibitor: SARS-CoV 3CLpro protease inhibition; P0C6X7; recombinant SARS-CoV 3CLpro, quenched FRET peptide cleavage; inhibition, % at 6 µM; 290,000 tested, 0.14% active; AID 1706; in the data active = inhibition above about 12%
BJeLR lethal: BJeLR cell viability loss; BJeLR (HRASV12) viability, CellTiter-Glo ATP luminescence, 48 h; inhibition, % (concentration not given with the values); 300,000 tested, 0.17% active; in the data active = inhibition above about 50%
SSB-PriA inh: blocks PriA binding to SSB C-terminal tail; AlphaScreen SSBct-PriA binding, biotinylated peptide; inhibition, % at 33 µM; 430,000 tested, 0.6% active; in the data active = inhibition mostly above about 37%, no sharp cut-off; inactive = mostly below about 20%;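 note: plate controls were negative control peptide for no effect and reference peptide for full effect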
The depositor's hits bear a star; x = no result given; + = active, no number; ! = not active in a repeat. Hits are enriched below; roughly 0.78% of the tested compounds scored in any of these assays.

SMILES	3CLpro inhibitor	BJeLR lethal	SSB-PriA inh
Cn1nccc1C(=O)Nc1nc(-c2cccnc2)cs1	x	x	-19
c1ccc(-c2nc(-c3ccccn3)c(-c3ccccn3)nc2-c2ccccn2)nc1	x	x	27
Cc1nn2c(nc1=O)NNC2(C)C(C)(C)C (stereo unspecified)	1	8	-7
CCc1ccc(S(=O)(=O)N2CCC(CN3C(=O)CNC3=O)CC2)cc1	x	x	-21
Cc1noc(C)c1[C@H]1NCCn2cccc21	x	x	-11
Cc1nc2ccccc2n1CCC(=O)N/N=C\c1c(O)ccc2ccccc12	x	x	31
O=S(=O)(c1ccc2c(c1)C(=NO)c1cc(S(=O)(=O)N3CCCCC3)ccc1-2)N1CCCCC1	-5	95*	0
CCN(CC)c1ccc(C=NNc2nc3ccccc3[nH]2)c(O)c1	x	x	92
COc1ccc2c(c1C)O/C(=C\c1ccc3c(c1)OCO3)C2=O	x	x	-11
Cc1ccc(OCc2nc(C#N)c(N3CCC(C)CC3)o2)cc1	x	x	96*
C=CCNc1nc(C(=O)OCC(=O)c2ccc(F)cc2)cs1	x	-4	46*
Cc1ccc(N(C(=O)c2ccco2)C(C(=O)NC2CCCC2)c2cccnc2)cc1C (stereo unspecified)	4	-1	1
COc1cccc(CNC(=O)CN(c2cc(C)cc(C)c2)S(=O)(=O)c2c(C)noc2C)c1	0	17	-3
CN(C)c1ccc(C=NNC(=O)C2CC2c2ccccc2)cc1 (stereo unspecified)	x	x	44*
Cc1cc(-c2cccs2)nn1CCNC(=O)N1CCN(S(C)(=O)=O)C1=O	x	x	-3
O=C(NCCNS(=O)(=O)c1cccnc1)c1ccc(NC(=O)C2CC2)cc1	x	x	-14
C#CCOCCOCCOCCNc1nc(N2CCN(C(=O)C(Cc3cc4ccccc4[nH]3)n3cc(C(N)Cc4ccc(O)cc4)nn3)CC2)nc(N2CCN(C(=O)C(Cc3cc4ccccc4[nH]3)n3cc(C(N)Cc4ccc(O)cc4)nn3)CC2)n1 (stereo unspecified)	0	-5	39*
O=C(c1ccco1)N(CCCn1ccnc1)c1nc2c(F)cccc2s1	x	x	72*
COC(=O)Cn1c(=NC(=O)C(C)(C)C)sc2cc(C)ccc21	x	x	-4
COc1ccc(S(=O)(=O)N2CCOCC2)cc1NC(=O)CCNC(=O)c1ccc(Br)cc1	x	108*	-7
Cc1ccc(C(=O)CSc2cccc3cccnc23)c(C)c1	x	x	17
COc1cc(NS(C)(=O)=O)c2ncccc2c1	x	x	21
O=S(=O)(c1cccc(C(F)(F)F)c1)N1CCN(Cc2ccc3c(c2)OCO3)CC1	x	x	-6
O=C(CN1CC(c2nc(C3CC3)no2)C1)NCc1ccc2c(c1)OCO2	x	x	-5
Cc1ccc(Nc2nc(N)c([N+](=O)[O-])c(N3CCC(C)CC3)n2)cc1C	-1	-4	19
SMILES	3CLpro inhibitor	BJeLR lethal	SSB-PriA inh
COc1cc(=O)n(-c2ccccc2)nc1C(=O)Nc1ccc(C(F)(F)F)cc1	x	x	13
C=CC(=O)Nc1ccc(N(C)c2ccnc(Nc3ccc(N4CCN(C)CC4)cc3)n2)cc1	x	x	44*
O=C(Nc1ccc(S(=O)(=O)Nc2ncccn2)cc1)c1c[nH]c(=O)n(Cc2ccccc2F)c1=O	x	x	-17
CC(=O)c1ccc(NC(=O)CN2C(=O)COc3ccccc32)cc1	x	x	56*
Cc1cc2cc(CNC(=O)NC3CCCCC3)ccc2n1C	-3	1	45*!
CCn1nc(C)c(/C=N\NC(=O)C(C)(C)Oc2ccc(Cl)cc2)c1C	x	x	-3
CCOC(=O)N1CCN(C(=O)C2CN(S(=O)(=O)C3CC3)C2)CC1	x	x	-10
COc1ccc(Cl)cc1NC(=O)CN1CCCN(Cc2ccc(F)cc2)S1(=O)=O	x	x	-3
O=C(CSc1nnc(NC(=O)c2cc(Cl)ccc2[N+](=O)[O-])s1)Nc1ccccc1C(F)(F)F	x	x	-5
COc1ccc(C(=O)c2cc([N+](=O)[O-])ccc2N2CCOCC2)cc1	6	59*	-4
COc1ccc(C=C2C(=O)c3ccccc3C2=O)cc1O	1	-6	11
NNc1nc(Nc2ccccc2)nc(N2CCCCC2)n1	6	2	7
Cn1cccc1-c1noc(CNC(=O)Cc2c(F)cccc2Cl)n1	x	x	1
Cc1cc(=O)n2c(n1)SCC2CC(=O)N1CCCCC1 (stereo unspecified)	x	x	0
O=C(Nc1cc(F)ccc1F)[C@@H]1COCC(=O)N1Cc1ccccc1	x	x	-7
COc1ccc(C(=O)Nc2nc3ccccc3s2)c(OC)c1	0	53*	0
O=C(Nc1cccc2nsnc12)C1CCCN(c2ccc(-n3cccn3)nn2)C1 (stereo unspecified)	x	x	-2
COc1cccc(C(c2c(NC(C)=O)sc3c2CCCC3)N2CCOCC2)c1 (stereo unspecified)	x	x	12
CCCCn1c(NS(=O)(=O)c2ccc(Cl)cc2)c(C(=O)OCC)c2nc3ccccc3nc21	x	x	68*
O=C(/C=C/c1ccccc1)Nc1nc(-c2ccccn2)cs1	x	x	15
O=C(NCCc1ncc(-c2cccs2)[nH]1)c1ccsc1	x	x	-16
Oc1ccc(CSc2ccccc2)c2cccnc12	x	x	88*
CN(C)C(CNc1ccc(C(F)(F)F)cc1[N+](=O)[O-])c1ccccc1 (stereo unspecified)	-5	1	49*
O=C1CCCC(=O)N1CCS(=O)(=O)N1CC(c2nc(-c3ncccn3)no2)C1	x	x	-3
COc1ccc(S(=O)(=O)Nc2cccc(C(=O)Nc3nnc(C4=COCCO4)o3)c2)cc1	x	x	56*
SMILES	3CLpro inhibitor	BJeLR lethal	SSB-PriA inh
O=[N+]([O-])c1cc(C=NN2CCCCC2)ccc1Cl	x	x	43*
CCc1ccc(-c2ccc(SCC(=O)Nc3ccc(F)cc3F)nn2)cc1	x	x	-20
CC1=C(SCCC#N)S/C(=C2\SC(C)=C(SCCC#N)S2)S1	-2	-11	54*
O=C(c1csc(Nc2ccc(OC(F)(F)F)cc2)n1)N1CCC(Cc2ccccc2)CC1	x	x	7
Cc1cc2cc(CNC(=O)c3ccc4c(c3)OCO4)ccc2n1C	-2	13	39*!
O=C(O)c1cccc2c1C(=O)c1ccccc1-2	1	0	5
Cn1nc2c(c1NC(=O)Cc1ccc3c(c1)OCO3)CCC2	x	x	-5
CCN1C/C(=C/c2ccc(OC)c(O)c2)C(=O)/C(=C/c2ccc(OC)c(O)c2)C1	5	55*	0
O=C(Nc1ccccn1)C(=O)Nc1ccccn1	-2	-5	-2
FC(F)Oc1ccc(NC(=S)NCc2ccccc2)cc1	6	-1	0
COc1cccc(NC(=O)c2cc(Cl)nnc2Cl)c1	7	-8	13
CC(=NNC(=S)N1CC2CCC(CC2)C1)c1cnccn1	x	x	-11
O=C(NCCn1nc(-c2ccc(F)cc2)ccc1=O)c1ccc2c(c1)OCO2	x	x	-14
CC(C)CC(=O)Nc1ccc2c(c1)CCN2C(=O)C1CC1	x	x	-13
Cc1[nH]c2ccccc2c1C(=O)CSc1nccc(=O)[nH]1	1	-11	2
CC(C)NC(=O)CSc1ncnc2c1cnn2-c1ccccc1	x	x	-19
OC(CN1CCc2ccccc2C1)CN1c2ccccc2Sc2ccccc21 (stereo unspecified)	x	x	54*
O=C(c1ccccc1Cl)N1CCN(c2ccc(-n3cccn3)nn2)CC1	x	x	-30
C/C(=N\NC(=O)c1ccc(Cl)c(Cl)c1)c1ccccn1	3	39	x
COc1ccccc1NC(=O)CSc1nnc(-c2ccc(C)cc2)n1Cc1ccco1	x	x	47
COc1cc2c(c(OC)c1OC)-c1ccc(O)c(=O)cc1C(NC(C)=O)CC2 (stereo unspecified)	-1	57*	-1
O=C(/C=C/c1ccc(Br)cc1)C12CC3CC(CC(C3)C1)C2	x	x	-15
O=C(NCc1cccc(Oc2ccc(F)cc2)c1)NCc1cccs1	x	x	-8
Cc1ccc(N=Nc2ccc3ccccc3c2O)cc1	2	12	-5
CCCCn1c(NC(=O)c2ccccc2)c(C#N)c2nc3ccccc3nc21	2	x	56*
COc1ccc(C(=O)N/N=C(\C)c2ccccn2)cc1OC	1	74*	x
